Measurements published in the supplement of paper PMC6555819.

Tests used:
Experiment in all cases: PBM binding z-score (relative to random genomic background probes); higher = stronger binding; sequences stand for … in GC…GCGATTGACAGCGTAGAATGAAGG
[1] = tested on: FXR:RXRa (NR concentration 270 nM, RXRa partner concentration 90 nM)
Summary of the method: (§1)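 Binding z-scores were set against random background probes. The data came from custom Agilent 4×180K protein-binding microarrays carrying double-stranded probes with 34-nt variable regions, incubated 1 h with ligand-free nuclear receptor dimers. Partner-specific antibodies detected binding, and scanned fluorescence was regression-normalized.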

[2] = tested on: LXRa:RXRa (NR concentration 270 nM, RXRa partner concentration 90 nM)
Summary of the method: as §1

[3] = tested on: LXRa homodimer (NR concentration 270 nM)
Summary of the method: as §1

[4] = tested on: LXRb:RXRa (NR concentration 270 nM, RXRa partner concentration 90 nM)
Summary of the method: as §1

[5] = tested on: LXRb homodimer (NR concentration 270 nM)
Summary of the method: as §1

[6] = tested on: PPARa:RXRa (NR concentration 270 nM, RXRa partner concentration 90 nM)
Summary of the method: as §1

[7] = tested on: PPARg:RXRa (NR concentration 180 nM, RXRa partner concentration 90 nM)
Summary of the method: as §1

[8] = tested on: PPARg:RXRa 270nM:90nM, anti-RXR (NR concentration 270 nM, RXRa partner concentration 90 nM)
Summary of the method: as §1

[9] = tested on: PPARg:RXRa 30nM:10nM, anti-RXR (NR concentration 30 nM, RXRa partner concentration 10 nM)
Summary of the method: as §1

[10] = tested on: PPARg:RXRa 90nM:30nM, anti-RXR (NR concentration 90 nM, RXRa partner concentration 30 nM)
Summary of the method: as §1

Sequence	PBM binding z-score [1]	PBM binding z-score [2]	PBM binding z-score [3]	PBM binding z-score [4]	PBM binding z-score [5]	PBM binding z-score [6]	PBM binding z-score [7]	PBM binding z-score [8]	PBM binding z-score [9]	PBM binding z-score [10]
TTTCCAAGGTGAAGGTCGTTGATCCCTCTGTAGA	2.77	2.31	0.296	1.8	-0.21	2.81	2.68	3.7	1.88	3.35
CGAACTAGGTCATTGTCAGGACAGTGAATAGTAA	3.91	3.08	0.611	1.99	0.0511	4.67	7.44	6.43	4.07	5.88
CGTCCAATGTCAAAGGTCAGTGAAGAGATGACGG	4.62	4.48	1.56	3.64	0.773	5.18	6.67	6.88	4.57	6.96
CGTCAAAGTTCAACTATGGTAACGTAAAGCACGC	6.59	6.03	3.91	4.34	2.3	4.97	4.9	5.62	2.24	4.52
TCATTTAGGTAAAAGGTGAAAGTCGGTGTGGTAA	1.72	1.89	0.427	1.95	0.881	5.05	8.63	8.2	9.56	9.37
GGAGCGAGGGCAAGTTGATAGCAGAGTTTGATGG	0.394	0.0427	-0.544	0.219	-0.594	0.728	0.238	0.276	-0.604	-0.121
GTACCAAGGTGAATAGGTCTTTGATGAGTAGGCG	0.444	0.341	-0.168	0.148	-0.363	1.23	0.96	1.11	0.335	0.823
TCATATAGGTAAACAGGTGAAAGCCCGTAAGTTA	0.95	1.13	0.0822	0.763	-0.22	2.4	2.7	3.37	3.79	3.69
AGAATGAGGTTATTAGGATCAGGGAATTGCGGTC	2.04	1.69	0.286	1.38	0.314	2.79	2.39	2.69	0.762	1.59
GATACAGGGTTAGCTAGAGGCCAGAGTATGGAAA	0.0111	0.711	-0.451	0.181	-0.961	0.87	0.379	0.0848	-0.37	-0.205
TCTTGTAGATAAACAGGAGGTTAAGAAAGATCGA	0.162	1.13	0.276	1.01	-0.398	1.27	0.346	1.3	2.82	1.89
CGAACTAGGTCATTGACAGGACAGTGTATAGTAA	4.45	3.09	0.874	2.13	0.106	4.79	7.66	6.32	3.42	5.88
TCTAGCAGGCCAGAAGGTCACTCAAGAGGTACGG	1.61	2.17	0.0558	1.8	-0.711	3.04	1.46	2.86	2.27	2.71
TCATATAGGTAAACAGGTGAAACTCCGTAAGTTA	0.937	1.06	0.143	0.976	-0.264	2.64	2.96	3.47	4.07	3.7
CCAGACAGGTGAAAGGTAACTGAGTCTGGTACGC	0.744	0.866	-0.565	0.528	-0.541	3.52	6.16	6.38	4.81	5.99
TCTGGGAGGACACGAAGGTCAGAGCTTTCCAGAG	1.36	1.16	0.204	1.3	-0.86	1.81	0.579	1.36	1.51	1.53
CGACCTAGGTCAAGGACAGTGAATCTCCGCACGC	4.5	2.95	-0.0211	2.07	-0.684	3.94	3.55	3.19	0.64	1.86
TTACCAAGGTGAAAGGTCGTTGTTGCACGCCTTG	3.74	3.17	0.187	3.12	-0.415	5.29	8.39	7.47	6.57	8.04
TCTGCTAGGTCAACGCTGGTCAGCTAATCTGCTA	3.47	3.1	-0.234	1.74	-0.356	3.27	2.09	3.24	1.85	2.54
ACTAGCAGGCCCAGGGTCACTCAAGATTAGTCCG	1.28	1.58	-0.164	1.69	-0.913	2.27	1.36	2.3	0.49	1.68
TCTGCTAGGTCAACGATGGACAGCTAATCTGCTA	3.08	2.24	-0.31	1.28	-0.137	3.07	2.78	3.12	2.13	2.56
ACTATTAGTGGAGACGAGGGCAACCGATAGGTTG	0.0192	-0.21	-0.488	-0.347	-0.31	-0.00529	0.674	0.335	-0.0792	0.232
TTACCAAGGTGAAAGGTCGTTGATGCACGCCTTG	3.49	3.43	0.252	2.79	-0.555	5.38	9.01	7.94	6.67	8.46
